Experimental data from PubChem BioAssay (NCATS).
Records with an inconclusive call do not appear. Calls of active or inactive are those of the source. Calls come from the whole dose curve; as a rule, active = well fitted inhibition curve with a large enough effect; inconclusive = small, poorly fitted or top-dose-only effect; inactive = flat fitted curve, though single readings scatter.

test system: HACAT; test: qHTS assay to identify novel small-molecules to repurpose for Merkel cell carcinoma treatment (AID 1296009); conditions: MCC and control cell lines, CellTiter-Glo viability, 72 h; at 44.8 µM (top of the series) unless noted; note: nearly all actives have a fitted effect of over 60% in size
In short: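 Dose-response viability screen; 72 hr exposure at 37 degree celsius; CellTiter-Glo added, 10 min room temperature, luminescence read; RLUs scaled between no-cell and DMSO wells.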

| SMILES | outcome |
| --- | --- |
| COc1cccc(Cn2ncc3c4sc(S(C)=O)cc4n(C)c3c2=O)c1 (centres undefined) | inactive |
| CC(C)CC(=O)O[C@@H]1O[C@H](CO)[C@@H](O[C@H]2O[C@H](C)[C@@H](N[C@H]3C=C(CO)[C@@H](O[C@H]4O[C@H](CO)[C@@H](O[C@H]5O[C@H](CO)[C@@H](O[C@H]6O[C@H](CO)[C@@H](O)[C@H](O)[C@H]6O)[C@H](O)[C@H]5O)[C@H](O)[C@H]4O)[C@H](O)[C@H]3O)[C@H](O)[C@H]2O)[C@H](O)[C@H]1O | inactive [at 9.27 µM] |
| COc1ccc(C2COc3cc(O)ccc3C2)c(O)c1OC (centres undefined) | inactive |
| CCN1CCN(C(=O)N[C@@H](C(=O)N[C@@H]2C(=O)N3[C@@H]2SC(C)(C)[C@@H]3C(=O)O)c2ccccc2)C(=O)C1=O | inactive |
| COc1ccc(/C=C/C(N)=O)cc1OC | inactive |
| N[C@@H](CC(=O)Nc1ccc(Oc2cc(F)c(F)cc2Br)cc1)C(=O)O | inactive |
| COc1cc(O)cc2c1C(=O)OC(C)C2 (centres undefined) | inactive |
| COc1cc(/C=C/C(=O)O[C@@H]2C[C@](O)(C(=O)O)C[C@@H](O)[C@H]2O)ccc1O | inactive |
| Cc1cn(C[C@H](N)C(=O)O)c(=O)n(Cc2ccsc2C(=O)O)c1=O | inactive |
| CC(O)C1CCC2C3CCC4CC(OC5OC(C(=O)O)C(O)C(O)C5O)CCC4(C)C3CCC12C (centres undefined) | inactive |
| C/C=C1/[C@H](O[C@@H]2O[C@H](CO)[C@@H](O)[C@H](O)[C@H]2O)OC=C2C(=O)O[C@@H]3C[C@@H](C(C)CO)[C@H](COC(=O)C[C@H]21)[C@H]3C (some centres undefined) | inactive [at 17.4 µM] |
| COc1ccc(NC(=O)c2ccc(-c3ccc(C(N)=O)cc3C)cc2)cc1N1CCN(C)CC1 | inactive |
| Cc1cccc(-c2nn3c(c2-c2ccnc4ccc(C(N)=O)cc24)CCC3)n1 | inactive |
| CC1(C)CC[C@]2(C(=O)OC3OC(CO)C(O)C(O)C3O)CC[C@]3(C)C(=CCC4[C@@]5(C)C[C@@H](O)[C@H](OC6OC(C(=O)O)C(O)C(O)C6O)C(C)(C)C5CC[C@]43C)[C@@H]2C1 (some centres undefined) | inactive [at 9.27 µM] |
| O=C(NCC(=O)N1CCCC1)Nc1ccc2ccccc2c1 | inactive |
| O=C(c1c2ccccc2cc2ccccc12)N1CCC(N2CCC[C@@H](C(=O)N3CCOCC3)C2)CC1 | inactive |
| CC(C)c1ccc2c(c1)C(O)CC1C(C)(CO)CCCC21C (centres undefined) | inactive |
| C=CCc1cc(OC)c(OC(C)C(O)c2ccc(O)c(OC)c2)c(OC)c1 (centres undefined) | inactive |
| COc1cc(O)cc(O[C@@H]2O[C@H](CO)[C@@H](O[C@@H]3OC[C@](O)(CO)[C@H]3O)[C@H](O)[C@H]2O)c1OC | inactive [at 17.4 µM] |
| CC1(C)COC(=O)[C@@H]1O[C@@H]1O[C@H](CO)[C@@H](O)[C@H](O)[C@H]1O | inactive |

| SMILES | outcome |
| --- | --- |
| C[C@@H]1O[C@@H](O[C@H]2[C@@H]3C=CO[C@@H](O[C@@H]4O[C@H](CO)[C@@H](O)[C@H](O)[C@H]4O)[C@@H]3[C@@]3(CO)O[C@@H]23)[C@H](O)[C@H](O)[C@H]1OC(=O)/C=C/c1ccc(O)cc1 | inactive [at 17.4 µM] |
| Cc1c(NC(=O)N2CCOCC2)ccc2c1c1ccccc1n2C(C)C | inactive |
| COC(=O)C1=COC(OC2OC(CO)C(O)C(O)C2O)C2C(COC(=O)/C=C/c3ccc(O)c(O)c3)C(O)C(O)C12 (centres undefined) | inactive [at 17.4 µM] |
| O=C(OC[C@H]1O[C@H](O[C@]2(CO)O[C@H](CO)[C@@H](O)[C@@H]2O)[C@H](O)[C@@H](O)[C@@H]1O)c1ccc(O)cc1 | inactive [at 17.4 µM] |
| C=CC(C)(O)C1CC2C3(C)CCCC(C)(C)C3C(O)C(O)C2(C)O1 (centres undefined) | inactive |
| CC1CC(=O)[C@]2(O)C(C(=O)OCCc3ccc(O)c(O)c3)=CO[C@@H](O[C@@H]3O[C@H](CO)[C@@H](O)[C@H](O)[C@H]3O)[C@H]12 (some centres undefined) | inactive [at 17.4 µM] |
| COc1cc(O)cc2c1C(=O)OC(C)CCCCCCC2 (centres undefined) | inactive |
| C=C(C)[C@H]1CC[C@]2(C(=O)O)CC[C@]3(C)C(CCC4[C@@]5(C)CCC(=O)C(C)(C)C5CC[C@]43C)C12 (some centres undefined) | inactive [at 17.4 µM] |
| OCC1OC(Oc2cc(O)cc(/C=C/c3ccc(OC4OC(CO)C(O)C(O)C4O)cc3O)c2)C(O)C(O)C1O (centres undefined) | inactive [at 17.4 µM] |
| CC(C)[C@](O)(c1ccc2cc(OC(F)F)c(OC(F)F)cc2c1)c1cn[nH]n1 | inactive |
| C/C=C1/[C@H](O[C@@H]2O[C@H](CO)[C@@H](O)[C@H](O)[C@H]2O)OC=C(C(=O)OC)[C@H]1CC(=O)OCCc1ccc(OC(=O)C[C@@H]2C(C(=O)OC)=CO[C@@H](O[C@@H]3O[C@H](CO)[C@@H](O)[C@H](O)[C@H]3O)/C2=C/C)cc1 | inactive [at 9.27 µM] |
| C/C(=C/CO)CC[C@H]1[C@]2(C)C[C@H](O)CC(C)(C)[C@H]2CC[C@]1(C)O | inactive |
| C[C@@H]1O[C@@H](O[C@@H]2\C=C/C=C\C=C/C=C\C[C@H](C)OC(=O)/C=C\[C@H]3O[C@@H]3C[C@H](O)C[C@]3(O)C[C@@H](O)[C@@H](C(=O)O)[C@H](C2)O3)[C@H](O)[C@H](N)[C@@H]1O | inactive |
| COc1cc(C)c(C(=O)O[C@@H]2[C@H](O)[C@@H](CO)O[C@H]2n2ccc(=O)[nH]c2=O)c(OC)c1 | inactive [at 17.4 µM] |
| C=C(CCO)C(=O)OCC1OCC(OC(=O)C(=C)CCO[C@@H]2O[C@H](CO)[C@@H](O)[C@H](O)[C@H]2O)C(O)C1O (some centres undefined) | inactive [at 17.4 µM] |
| COc1ccc(/C=C/C(=O)N2CCCC2)cc1 | inactive |
| C[C@@H]1O[C@@H](OC[C@H]2O[C@@H](OCc3ccccc3)[C@H](O)[C@@H](O)[C@@H]2O)[C@H](O)[C@H](O)[C@H]1O | inactive [at 17.4 µM] |
| CC(=O)O[C@@H]1C=C2[C@H](CC[C@@]3(C)[C@@]2(O)CC[C@H]2Cc4c([nH]c5ccccc45)[C@@]23C)O[C@@H]1C(C)(C)O | inactive [at 17.4 µM] |
| Cc1cc(Cn2cnc3c2CC(C(=O)O)N(C(=O)C(c2ccccc2)c2ccccc2)C3)ccc1N(C)C (centres undefined) | inactive |
